Screening results from PubChem.
MRP resist rev – reversal of MRP1-mediated doxorubicin resistance, primary screen, H69AR cells, doxorubicin co-treatment | H69AR cells + 2 uM doxorubicin, CellTiter-Glo, 72 h | differential viability (reversal), % at 10 µM | 85,000 tested, 0.04% active | AID 602, 2007;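 active = viability drop by adding the cancer drug above about 55%, with treated viability meeting a 40% cutoff, limit read from the data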;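 also: viability without doxorubicin minus viability with 2 µM doxorubicin for each compound; larger differential means the compound sensitizes cells more to doxorubicin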
MRP1 act – H69AR viability gain despite doxorubicin, primary screen, MRP-1 activator project, H69AR cells, CellTiter-Glo | viability rescue | viability increase, % at 10 µM | 140,000 tested, 0.61% active;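 active = viability gain under doxorubicin at or above a set limit, the compound median plus 3 SD, cut at about 4.7% in these data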;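 also: MRP-1 overexpressing cells given doxorubicin 25 µM after compound pretreatment; 18-22 h compound pretreatment then 72 h with doxorubicin before readout; 0% = doxorubicin-only wells and 100% = vehicle-treated cells without doxorubicin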
Calb biofilm kill – clotrimazole potentiators killing Candida biofilms, primary screen, with clotrimazole, Alamar Blue | 85,000 tested, 0.14% active | inhibition, % at 6 µM | C. albicans biofilm + clotrimazole;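 active = inhibition above 20%; inactive = inhibition below 20%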;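 also: preformed 24 hr biofilms exposed to compound for 48 hr; 0% = biofilm without compound and 100% = blank killed by clotrimazole plus chlorhexidine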
SDO1 yeast rescue – growth rescue of sdo1-depleted yeast, primary screen, S. cerevisiae, bone marrow failure model | S. cerevisiae sdo1-depleted JHY4D growth rescue, OD600 30 h; hits give high values; pdr5 snq2 efflux-pump mutant strain | z-score at 10 µM | 140,000 tested, 0.21% active | AID 817, 2007;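 active = z-score above 3 at both the 24 hr and the 30 hr optical density reads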;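 also: z-score against mean and SD of all compound wells on the same plate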
Active calls of the source: *. Compounds with a hit are over-represented: about 0.98% of the library has one in this group of screens.

For O=C(Nc1cccn(Cc2c(Cl)cccc2Cl)c1=O)c1c(Cl)cccc1Cl the results were MRP1 act 9.2* and SDO1 yeast rescue -1.9.
COc1ccc(/C=C/C(=O)Nc2cccc(N3CCOCC3)c2)cc1OC was read as MRP1 act 0 and SDO1 yeast rescue 0.26.
COc1ccc(CNc2nc3c(c(=O)n(Cc4ccc(Cl)cc4)c(=O)n3C)n2C)cc1 was read as MRP resist rev 20, MRP1 act 5.5*, Calb biofilm kill 5 and SDO1 yeast rescue -0.7.
COc1cc(/C=C2\SC(=S)N(CC(=O)Nc3cccnc3)C2=O)cc(OC)c1OC was read as MRP1 act 0 and SDO1 yeast rescue -0.48.
For CCOc1ccccc1NC(=O)c1cccc(NC(=O)CC(c2ccccc2)c2ccccc2)c1 the results were MRP1 act 8.6* and SDO1 yeast rescue -0.21.
`COC(=O)CSc1nnc(-c2ccco2)n1Cc1ccco1` gave MRP resist rev 14, MRP1 act -3, Calb biofilm kill 3 and SDO1 yeast rescue 0.01.
`O=C(NCc1cccnc1)c1cn(CCc2ccccc2)nn1` gave MRP resist rev -4, MRP1 act -2, Calb biofilm kill 11 and SDO1 yeast rescue 1.3.
O=C(CSc1nccn1-c1ccc(Cl)cc1)NCc1ccc2c(c1)OCO2 was read as MRP resist rev 7, MRP1 act -4, Calb biofilm kill 9 and SDO1 yeast rescue 0.37.
`O=C(NC(=S)Nc1ccccc1N1CCOCC1)c1ccc(-c2cccc(Cl)c2)o1` gave MRP1 act 5.2* and SDO1 yeast rescue -0.05.
For CCCCCCn1c(O)c(/C=C2\C=NN=C2c2ccccc2)sc1=S the results were MRP1 act 5.3* and SDO1 yeast rescue 0.43.
`COc1ccc(/C=N/Nc2cc(C)nc(-n3nc(C)cc3C)n2)cc1` gave MRP1 act 9.1* and SDO1 yeast rescue -1.1.
For Cc1cccc(N2CCN(C(=O)Cc3ccc(-n4c(=O)[nH]c5ccsc5c4=O)cc3)CC2)c1C the results were MRP1 act 3 and SDO1 yeast rescue 0.74.
Screening O=C(C1=C(O)C(=O)N(CCc2ccccc2)C1c1cccnc1)c1ccco1 (centres undefined) returned MRP resist rev -11, MRP1 act -1, Calb biofilm kill 7 and SDO1 yeast rescue -0.95.
Cc1c(C(=O)OC(C)C)nnn1-c1nonc1N was read as MRP resist rev -6, MRP1 act 0, Calb biofilm kill -4 and SDO1 yeast rescue 0.32.
N#Cc1nc(COc2ccc(F)cc2)oc1N1CCC(Cc2ccccc2)CC1 was read as MRP resist rev 8, MRP1 act 5.3*, Calb biofilm kill 1 and SDO1 yeast rescue -0.25.
For COC(=O)COc1ccc(/C=N/NC(=O)c2ccc(N(Cc3ccccc3)S(C)(=O)=O)cc2)cc1 the results were MRP1 act -2 and SDO1 yeast rescue 0.58.
`Cc1ccc(/C=N/NC(=O)CSCc2ccc(Cl)cc2)cc1` gave MRP1 act 6.3* and SDO1 yeast rescue -1.4.
For CN(C)c1ccc(O)c2c1CC1CC3[C@@H](N(C)C)C(=O)C(C(N)=O)=C(O)[C@]3(O)C(=O)C1=C2O (some centres undefined) the results were MRP resist rev -5, MRP1 act -4, Calb biofilm kill 25* and SDO1 yeast rescue 0.58.
Screening Cc1ccc(S(=O)(=O)N(C)C)cc1NC(=O)COC(=O)/C(=C/c1ccc(F)cc1)c1cccs1 returned MRP1 act -4 and SDO1 yeast rescue -0.83.
Cc1csc(NC(=O)c2cc3c(C)nn(Cc4ccccc4Cl)c3s2)n1 was read as MRP1 act 5.0* and SDO1 yeast rescue -1.1.
Screening CC(=O)c1cc(-c2ccccc2)n(CCC(=O)NC2CCCCC2)c1C returned MRP1 act -2 and SDO1 yeast rescue -0.58.
`Cc1nn(Cc2c(F)c(F)c(F)c(F)c2F)c(C)c1NC(=O)c1ccc(COc2ccc(F)cc2)o1` gave MRP1 act 6.7* and SDO1 yeast rescue -1.2.
For O=C(O)CN(CC(=O)O)CC(=O)O the results were MRP resist rev -5 and Calb biofilm kill 6.
Screening Brc1ccc(OCc2nc(-c3ccccn3)n[nH]2)cc1 returned MRP resist rev -43, MRP1 act 8.4*, Calb biofilm kill 0 and SDO1 yeast rescue -1.6.
For O=C(N/N=C1\CCc2ccccc21)c1ccccc1O the results were MRP1 act 0 and SDO1 yeast rescue -0.74.
CCOC(=O)C(C(=O)Nc1nc2ccccc2s1)C1CCCCC1 (centres undefined) was read as MRP resist rev -13, MRP1 act 7.1*, Calb biofilm kill 3 and SDO1 yeast rescue -1.2.
For CCC1SC2=NC(C)=C(C(=O)OC)C(c3ccc(C(=O)OC)cc3)N2C1=O (centres undefined) the results were MRP resist rev 9, MRP1 act 4.9*, Calb biofilm kill 5 and SDO1 yeast rescue -0.95.
